Assay outcomes from PubChem.
Most compounds without a hit are left out; they make up all but 6.3% or so of the library.
Abs 340nm – compound light absorbance at 340 nm, profiling panel, artefact control, biochemical, MLSMR library, data from PS, PMK, MK assays. compound absorbance at 340 nm, fold over control. fold change at 10 µM. 65,000 tested, under 10 active;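 active = at 10 µM dose, initial 340 nm absorbance at least 2 fold that of control wells; inactive = change under 2 fold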;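 note: initial absorbance extrapolated from kinetic A340 decline of NADH oxidation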
Spn MK inh – S. pneumoniae MK inhibitors, primary screen, biochemical, PK/LDH-coupled NADH absorbance; mevalonate kinase [Streptococcus pneumoniae D39]; purified MK, PK/LDH-coupled NADH absorbance 340 nm; inhibition, % at 10 µM; 65,000 compounds, 0.48% hits; AID 555, 2006;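 active = ranked among the strongest by inhibition in the single 10 µM screen, a fixed top-ranked set picked for dose follow-up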
NADH enzymes – inhibitors of PK/LDH coupling enzymes, profiling panel, artefact control, biochemical, MLSMR library; coupled PK/LDH NADH assays, four targets; IC50, µM (series often up to 10 µM), without a hit: top-dose inhibition; 65,000 compounds, 0.02% hits; AID 774, 2007;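 active = single-dose screening hits from any of four coupled enzyme assays that gave an IC50 when retested across doses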;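 note: the DPM-DC format reads NADH fluorescence rather than 340 nm absorbance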
Spn PMK inh – S. pneumoniae PMK inhibitors, primary screen, biochemical, mevalonate pathway, pilot trial included. phosphomevalonate kinase (Streptococcus pneumoniae D39). purified PMK, PK/LDH-coupled NADH absorbance 340 nm. inhibition, % at 10 µM. 65,000 compounds, 0.49% hits. AID 539, 2006;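 active = top-ranked compounds by inhibition in the single 10 µM screen, taking a fixed number of the strongest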;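 note: 0% = full reaction with DMSO carrier and 100% = background rate without enzyme reaction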
Autofluor 339 – intrinsic fluorescence of library compounds, ex339/em460 – biochemical, MLSMR library, data from DPM-DC assay, artefact control, profiling panel; compound autofluorescence, ex339/em460 nm, NADH buffer; active compounds read high; 1 = no-compound wells, NADH background; fluorescence fold increase at 10 µM; 65,000 compounds, 5.5% hits;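 active = at 10 µM, mean starting fluorescence two-fold or more over control wells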;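 note: signal is the first read of a kinetic run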
DPM-DC inhibit – S. pneumoniae DPM-DC inhibitors, primary screen, biochemical, PK/LDH-coupled NADH fluorescence. diphosphomevalonate decarboxylase (Streptococcus pneumoniae D39). purified DPM-DC. calls only at 10 µM. 65,000 compounds, 0.49% hits. AID 556, 2006;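 active = the 320 compounds with the highest percent inhibition in the single-dose primary screen, excluding strongly autofluorescent ones, cut at about 32% in these data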;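 note: kinetic rate of NADH fluorescence loss reporting ADP formed by the decarboxylase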
Numbers without * were called inactive; i = inactive; nt = no result given.

SMILES	Abs 340nm	Spn MK inh	NADH enzymes	Spn PMK inh	Autofluor 339	DPM-DC inhibit
COC(=O)[C@H](CCSC)NC(=O)NCc1ccc(S(N)(=O)=O)cc1	1.05	1.0	2.0%	6.0	1.13	i
COC(=O)c1[nH]c2ccc(C)cc2c1NC(=O)CCN1CCN(Cc2ccc3c(c2)OCO3)CC1	1.01	12.0	8.0%	2.0	2.27*	i
Cc1cc(NC(=O)c2cccc(COc3ccc(Br)cc3)c2)no1	1.06	15.0	5.0%	0.0	1.12	i
Cc1sc2ncnc(N[C@@H](CCC(=O)O)C(=O)O)c2c1C	1.01	11.0	6.0%	5.0	1.07	i
O=S(NC1CCCCC1)C12CC3CC(CC(C3)C1)C2 (configuration not stated)	1.06	7.0	2.0%	0.0	1.05	i
C=CCn1c(SC/C=C/c2ccccc2)nnc1-c1sc(N)nc1C	1.03	1.0	1.0%	3.0	1.09	i
CCOC(=O)C1=C(C)NC(C)=C(C(=O)OC)C1c1cccc([N+](=O)[O-])c1 (configuration not stated)	0.99	4.0	3.0%	1.0	0.98	i
CCOc1ncccc1C(=O)Nc1ccc(-c2cn3ccsc3n2)cc1	1.07	0.0	11.0%	21.0	2.11*	nt
CCOCCCn1c(=N)c(C(=O)Nc2cc(C)on2)cc2c(=O)n3ccccc3nc21	1.01	1.0	1.0%	0.0	2.13*	nt
CCOC(=O)c1cc(-c2ccc(F)cc2)n(CC(=O)Nc2nccs2)c1C	1.04	3.0	4.0%	8.0	1.07	i
O=C(Nc1ccc(OC(F)(F)F)cc1)c1cnc2n(c1=O)CCS2	0.96	5.0	4.0%	6.0	1.09	i
CCOc1ccc2[nH]c(=O)c(CN(Cc3cccnc3)C(=O)Nc3ccccc3OC)cc2c1	1.19	1.0	6.0%	1.0	2.03*	i
CC1CCN(S(=O)(=O)c2ccc(S(=O)(=O)NCC3COCCO3)cc2)CC1 (configuration not stated)	1.01	5.0	6.0%	14.0	1.06	i
COc1ccc(-c2cc(C(F)F)n3ncc(C(=O)N4CCN(C(=O)c5ccco5)CC4)c3n2)cc1	1.1	11.0	14.0%	17.0	2.06*	nt
Cc1ccc(C)c(S(=O)(=O)c2c(N)n(/N=C/c3ccco3)c3nc4ccccc4nc23)c1	1.06	0.0	1.0%	0.0	2.14*	i
COc1ccc(OC)c(NC(=O)C2C3CCC(O3)C2C(=O)O)c1 (configuration not stated)	1.05	0.0	1.0%	0.0	1.19	i
Cc1ccc(-c2nc3cc(NC(=O)C(C)C)ccc3o2)cc1C	1.01	4.0	3.0%	12.0	3*	nt
CCn1c(Oc2ccc(Oc3ncc(Cl)cc3Cl)cc2)nc2c1c(=O)n(C)c(=O)n2C	0.99	7.0	8.0%	17.0	1.08	i
Cc1ccccc1Cn1ccc(NC(=O)c2cc3nc(-c4ccco4)cc(C(F)(F)F)n3n2)n1	1.1	4.0	8.0%	12.0	3.83*	nt
COc1cc(NC(=O)CSc2nnc(C)s2)cc(OC)c1	0.99	6.0	5.0%	10.0	1.04	i
CCOC(=O)N1CCN(C(=O)Nc2ccc3nc(-c4ccccn4)c(-c4ccccn4)nc3c2)CC1	1.11	5.0	3.0%	0.0	2.18*	nt
CC(=O)C(Sc1nc(-c2ccco2)nc2c1c(=O)n(C)c(=O)n2C)C(=O)N(C)C (configuration not stated)	1.11	3.0	9.0%	14.0	2.2*	i
Cc1ccc(-c2nc(C#N)c(NCc3cccc4c3OCO4)o2)cc1	1.06	3.0	1.0%	0.0	2.64*	i
Cn1c(=O)n(CCc2ccccc2)c(=O)c2c1nc1n2CCN1c1ccccc1	1	10.0	7.0%	12.0	1.45	i
Cc1cc(NCCOCCO)n2ncc(-c3ccc(Cl)cc3)c2n1	1.01	11.0	15.0%	9.0	2.56*	i
O=C(c1cc2nc(-c3ccccc3)cc(C(F)(F)F)n2n1)N1CCCC1	1.05	6.0	2.0%	0.0	1.25	i
CC1CCCN(C(=O)c2cc3c(-c4ccc(Cl)cc4)nn(C)c3s2)C1 (configuration not stated)	1.01	2.0	4.0%	0.0	1.04	i
COc1ccc(C2/C(=C(/O)c3ccc(F)cc3)C(=O)C(=O)N2CCCN(C)C)cc1 (configuration not stated)	1.17	9.0	11.0%	14.0	1.05	i
